Measurements from PubChem BioAssay (NCI).
Several values for one entry are separate records, joined by “and”; a condition that tells them apart may be missing. Equal entries are not always repeated. Compounds without any hit were thinned out: in the full panel of roughly 79,000, 15% have a hit. Values without a mark were called inactive. Activity calls are given as the source filed them. No stated cut-off is given here; in the data, active means growth inhibition above about 70%; inactive means the rest.

Experiments:
[1] = NCI Yeast Anticancer Drug Screen. Data for the rad50 strain (AID 155);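 further: 0% = growth of vehicle-only cultures of the same strain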; details: S. cerevisiae rad50 strain growth inhibition, stronger effect = higher value; at 50.0 µM unless noted
How it was run: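 Genetically altered yeast (DNA repair pathway); compound treatment; growth inhibition vs vehicle ctrl.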

[2] = NCI Yeast Anticancer Drug Screen. Data for the mec2-1 strain (AID 157); details: S. cerevisiae mec2-1 strain, stronger effect = higher value; at 50.0 µM unless noted
How it was run: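 Growth inhibition is read against vehicle-treated controls after compound exposure of the mec2-1 yeast strain, which is defective in DNA damage repair or cell cycle control.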

[3] = NCI Yeast Anticancer Drug Screen. Data for the sgs1 mgt1 strain (AID 161);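 further: 0% = growth of cultures given vehicle only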; details: S. cerevisiae sgs1 mgt1 strain, stronger effect = higher value; at 50.0 µM unless noted
How it was run: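 This yeast growth screen uses a strain with defined DNA-repair lesions; compound-treated growth is compared with vehicle-treated growth.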

[4] = NCI Yeast Anticancer Drug Screen. Data for the cln2 rad14 strain (AID 165);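 further: 0% = growth equal to vehicle treated cultures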; details: S. cerevisiae cln2 rad14 strain, stronger effect = higher value; at 50.0 µM unless noted
How it was run: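 Growth inhibition, relative to vehicle-treated controls, is the read-out. The test organism is a yeast strain with defined genetic alterations, cln2 rad14.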

[5] = NCI Yeast Anticancer Drug Screen. Data for the bub3 strain (AID 167); details: S. cerevisiae bub3 mutant strain, stronger effect = higher value; at 50.0 µM unless noted
How it was run: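 Yeast carrying a defined mutation is treated with each compound, and growth is compared with that of vehicle-exposed cells to give inhibition.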

[6] = NCI Yeast Anticancer Drug Screen. Data for the mlh1 rad18 strain (AID 175); details: S. cerevisiae mlh1 rad18 strain growth inhibition, stronger effect = higher value; at 50.0 µM unless noted
How it was run: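 Cells of a genetically altered yeast strain, deficient in DNA damage repair, were treated with compound. Their growth was then compared with that of vehicle-treated cultures to give inhibition.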

Row | SMILES | growth inhibition [1] | growth inhibition [2] | growth inhibition [3] | growth inhibition [4] | growth inhibition [5] | growth inhibition [6]
1 | Cc1nn(C)c(N)c1C#N | -15.9% and 8% | -11.7% and 5.95% | -24.6% and 3.6% | 0.3% and 26.9% | -8.45% and -6.5% | -18.2% and -7.45%
2 | Cc1ccc2c(N=Nc3ccc(C(=N)N)cc3)ccc(O)c2n1 | 99.3% (active) | 99.4% (active) | 99.5% (active) | 98.2% (active) | 99.2% (active) | 99.2% (active)
3 | CC(=O)c1cccc(NC(=O)Nc2ccc(F)c([N+](=O)[O-])c2)c1 | 7.3% | 22.9% | 21.9% | 3.25% | 36.5% | 2.75%
4 | CC(=O)OC1c2ccccc2CCCCCCC12OCCO2 (stereo not given) | -25.1% | -36.4% | -53.2% | 1.8% | -36.3% | -7.25%
5 | NC(Cc1c[nH]c2ccccc12)C(=O)O (stereo not given) | 4.2% and -1.1% | -7.9% and -8.7% | -13.2% and 6.55% | 3% and -1.25% | -28.4% and -2.7% | 2.65% and -16.2%
6 | O=C(O)c1cc(Cl)cc(C(=O)O)n1 | -19.4% | -1.75% | -11.8% | 16.1% | 4.65% | -1.7%
7 | CC1CCCN(CCC(=O)c2ccc(O)cc2)C1 (stereo not given) | 38.2% | 22.5% | 26.3% | 21.2% | 7.35% | 32.4%
8 | CCCOC(=O)C1C(=O)CC(c2ccccc2)C1c1ccccc1 (stereo not given) | 1.95% | -2.05% | 1.3% | -4.15% | 1.25% | -0.4%
9 | ClCCCCCNC1CCCCC1 | -1.2% | -45.6% | -4.3% | -15.7% | -17.2% | -14.2%
10 | CN(C)C(=O)NN1CCCCCC1 | 7.25% | 13.9% | -14.2% | -14.7% | 13.3% | -13.3%
11 | CCOC(=O)c1c[nH]n(-c2ccccc2)c1=O | 9.65% | -3.95% | -4.75% | -3.15% | -2.7% | 12.6%
12 | C=C(C)C(=O)Oc1ccccc1/C=C/C(=O)CCCCCC | -8.45% | -14.1% | -20.4% | -9.1% | -11% | 4.4%
13 | COc1ccc(NC(Nc2ccc(OC)cc2)C(Cl)(Cl)Cl)cc1 | 15.1% | 9.5% | 13% | -11.2% | -4.55% | -8.6%
14 | CC12CC[C@H](O)C(C)(C)[C@H]1CC[C@](C)(O)C2COc1ccc2ccc(=O)oc2c1 (stereo not given in full) | 86.3% (active) | 75.2% (active) | 85.6% (active) | 37.1% | 76.3% (active) | 77.1% (active)
15 | NC(=S)N/N=C1/CN(c2ccc(Cl)c(Cl)c2)CC(=O)C1c1nc2ccccc2s1 (stereo not given) | 49.1% | 28.6% | 53% | 26.1% | -0.65% | 52.2%
16 | CN(C)c1ccc(S(=O)(=O)OC2C(C3COC(C)(C)O3)OC3OC(C)(C)OC32)cc1 (stereo not given) | -8.5% | 0.75% | -8.7% | -16.2% | 3.25% | 4.7%
17 | Cc1nc(SCC(=O)Nc2ccccc2)c2sc(=S)n(-c3ccccc3)c2n1 | -45.9% | -10.2% | -0.05% | -5.35% | -19.9% | -18.4%
18 | O/N=C1\c2ccccc2-c2cccc(Br)c21 | 0.25% | 2.9% | 4.55% | -40.6% | -9.6% | 5.45%
19 | O=C(CCCC(=O)N/N=C/c1ccccc1O)N/N=C\c1ccccc1O | 4.55% | -6.65% | -20.4% | 3.35% | -3.5% | -12.9%
20 | c1ccc(CSCc2cnc[nH]2)cc1 | -1.3% | 0.6% | -1.95% | 14.8% | 5.7% | -6.95%
